Screens as filed in PubChem.
IDH1 R132H inh = human IDH1 R132H inhibition; O75874; IDH1-R132H enzyme, NADPH consumption, diaphorase/resazurin fluorescence; Potency, µM (titrated, usually from 76.6 µM), inactives show at the top dose activity change, negative = inhibition, hits mostly inhibitors; hit rate 0.093% among 390,000; further: potency means the concentration at half of the fitted maximal effect; on the % scale 0 is the no-effect control and ±100 the full control effect; nearly all actives have a fitted effect of over 65% in size
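IDH1-R132H (0.5 ug/mL dispensed) in pH 7.5 Tris buffer was preincubated 30 min with compound, then given a substrate mix of 0.016 mM NADPH and 2 mM alpha-KG for 80 min at room temperature; remaining NADPH was read by diaphorase/resazurin fluorescence.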
ALOX12 inh = inhibitors of human 12S-lipoxygenase ALOX12; Potency, µM (highest dose often 108 µM), inactives show at the top dose activity change, negative = inhibition, hits mostly inhibitors; hit rate 1.1% among 580,000; P18054; purified 12hLO, xylenol orange hydroperoxide absorbance; further: potency means the concentration at half of the fitted maximal effect; on the % scale 0 is the no-effect control and ±100 the full control effect
Target sequence (P18054 whole entry, looked up): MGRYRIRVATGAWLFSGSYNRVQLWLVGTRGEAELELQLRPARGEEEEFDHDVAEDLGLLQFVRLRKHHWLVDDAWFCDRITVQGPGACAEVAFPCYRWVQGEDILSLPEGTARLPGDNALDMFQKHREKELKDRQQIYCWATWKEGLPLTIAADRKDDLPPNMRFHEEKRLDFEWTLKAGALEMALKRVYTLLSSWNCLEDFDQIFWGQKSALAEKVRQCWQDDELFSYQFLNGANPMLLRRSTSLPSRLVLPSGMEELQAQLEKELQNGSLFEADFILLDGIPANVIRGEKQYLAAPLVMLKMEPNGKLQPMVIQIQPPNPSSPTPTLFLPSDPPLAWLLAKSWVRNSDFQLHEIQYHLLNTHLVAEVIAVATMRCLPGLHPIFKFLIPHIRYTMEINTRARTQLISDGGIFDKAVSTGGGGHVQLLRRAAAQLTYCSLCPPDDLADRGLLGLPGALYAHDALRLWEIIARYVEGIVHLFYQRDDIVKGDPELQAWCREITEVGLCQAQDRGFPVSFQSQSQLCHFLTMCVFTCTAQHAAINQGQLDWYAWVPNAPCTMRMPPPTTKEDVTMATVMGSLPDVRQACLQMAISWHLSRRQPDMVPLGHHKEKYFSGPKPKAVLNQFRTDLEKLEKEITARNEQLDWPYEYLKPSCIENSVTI
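Purified human 12hLO (150 nM final) in 25 mM Hepes, 0.01% Triton X-100, pH 7.0 was preincubated 15 min at room temperature with compound. Then 40 uM arachidonic acid was added, 30 min. Hydroperoxide was read by Fe-XO absorbance ratio 573/405 nm.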
LDHA inh = LDHA (human) enzyme inhibition | P00338 | purified LDHA, NADH/diaphorase-resazurin fluorescence; hits give low values | activity change, % (values are at about 110 or 230 µM) | hit rate 0.15% among 480,000 | AID 1347041; in the data active means activity change below about -30%; inconclusive means mostly about -25% to -30%;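 further: plate controls were DMSO wells for no effect and wells without enzyme for full effect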
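Human LDH5 at 2 nM final in Tris HCl pH 7.4 with 0.06 mM NADH and 0.2 mM pyruvate, reacted 5 minutes at room temperature. Remaining NADH coupled via diaphorase/resazurin; resorufin fluorescence read at 0 and 20 minutes, normalized to enzyme-free and DMSO wells.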
Nrf2 block = blocks Nrf2 signaling; A549 ARE-Fluc reporter, luciferase luminescence, 18-24 h; Potency, µM (titrated, usually from 46 µM), for inactives: at the top dose activity change, negative = inhibition, most hits filed as inhibitors; hit rate 2.1% among 360,000; further: potency means the concentration at half of the fitted maximal effect; on the % scale 0 is the no-effect control and ±100 the full control effect; nearly all actives have a fitted effect of over 60% in size
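Nrf2 activity is the BugLite luminescence, read 15 min after reagent at room temperature, following CellTiter-Fluor cytotoxicity readout (30 min, 37C). Compound titrations were applied for 18-24 h to 5000 A549 ARE_Fluc cells/well in 5% FBS OPTI-MEM.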
Nrf2 activator = activators of Nrf2 (ARE) signaling; Potency, µM (series often up to 46.1 µM), without a hit: at the highest dose activation, hits mostly activators; AREc32 ARE-luciferase reporter (MCF7-derived line), luminescence, 24 h; hit rate 0.31% among 410,000; further: potency means the concentration at half of the fitted maximal effect; % of control where 0% means no effect; nearly all actives have a fitted effect of over 65% in size
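Nrf2 activation is followed as ARE-luciferase induction in the AREc32 line after one day of compound treatment; luminescence is read with Steady-Glo.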
A549 tox = kills or reduces viability of A549 cells in Nrf2 counter-screen; A549 ARE-Fluc cells, CellTiter-Fluor viability, 18-24 h; Potency, µM (top dose mostly 46 µM), without a hit: at the top dose activity change, negative = cytotoxicity, actives largely listed as inhibitors; hit rate 0.16% among 390,000; AID 504648; further: potency means the concentration at half of the fitted maximal effect; on the % scale 0 is the no-effect control and ±100 the full control effect
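A549 ARE-Fluc cells in 5% FBS OPTI-MEM, 5000 cells/well, rested 2 h then exposed to compounds in concentration-response for 18-24 h at 37 °C. Viability by CellTiter-Fluor fluorescence (Ex 405/Em 525) after 30 min; luciferase luminescence (BugLite, 15 min, RT) read afterwards.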
An asterisk follows results filed as active; u = inconclusive; x = not tested or not shown; ! = a repeat was not active; [ ] = dose if it differs, or a comment. Rows were chosen to be rich in hits. Some 2.7% of all compounds tested hit in one or more screens of this group. Unless noted, the call rests on the fitted dose curve; in most records, active means well fitted curve in the direction sought with a large enough effect; inconclusive means small, poorly fitted or top-dose-only effect, or another doubt; inactive means no such curve, though single readings can be large; an effect the other way counts as inactive or inconclusive.

SMILES	IDH1 R132H inh	ALOX12 inh	LDHA inh	Nrf2 block	Nrf2 activator	A549 tox
O=C(CNCCN1CCOCC1)Nc1ccccc1Sc1ccccc1	11%	-18%	-31*	-1%	-1%	-1%
COc1cccc(-c2cc(C(=O)Nc3cc(Cl)ccc3O)on2)c1	26%	u	-3	7%	7.9µM*	2%
O=C(O)c1cc(-c2c[nH]c3ccccc23)nc2cc3ccccc3cc12	x	13µM*	x	x	x	x
COc1ccc(-n2nnnc2SCn2nnc3ccccc3c2=O)cc1	x	-23%	3	x	x	x
CSc1ccc(CN(C)CC(=O)Nc2c(F)cccc2F)cc1	7%	-20%	-33*	u	0%	4%
Cc1ccc(S(=O)(=O)NC23CC4CC(CC(C4)C2)C3)cc1	-1%	188%	-4	-15%	-1%	1%
COc1ccc(NC(=S)N(CCc2c(C)[nH]c3ccc(C)cc23)Cc2cccnc2)cc1	-26%	9%	-6	21µM*	5%	u
Cc1ccc2c(C(=O)N3CCN(c4ccccc4)CC3)cc(-c3cccnc3)nc2c1C	5%	0%	-9	21µM*	2%	u
CC(CCN1CCC(CN2C(=O)C(=O)NC[C@@H]2Cc2ccccc2)CC1)c1ccccc1 (some centres undefined)	-2%	40µM*	-2	5%	0%	-4%
CCc1ccccc1N1CSC2=C(C#N)C(c3ccccc3F)CC(=O)N2C1 (centres undefined)	-5%	3.2µM*	2	-5%	1%	2%
CC(C)OCCCn1c(-c2ccc(Br)cc2)c[nH]c1=S	1%	45µM*	-3	u	7%	3%
CCn1nc(C)c(NC(=O)/C=C/c2cnn(C)c2C)c1C	-1%	24%	-1	-18%	0%	-18%
Cc1nnc(-c2cccc(Br)c2)c2cn(-c3ccc(Br)cc3)nc12	-4%	4%	-2	15µM*	0%	-19%
Cc1occc1C(=O)Nc1nc(CC(=O)Nc2ccc(C(C)C)cc2)cs1	x	u	-22	x	x	x
CCc1ccccc1NC(=O)c1cc(S(=O)(=O)NC2CC2)ccc1C	x	31%	2	x	x	x
O=C(/C=C/c1cccs1)c1ccc(O)cc1	x	50%	3	x	x	x
COc1cccc(-c2csc(N3CCN(C(=S)NCC(C)C)CC3)n2)c1	-2%	-28%	-1	18µM*	2%	-4%
N#Cc1ccc(S(=O)(=O)N2CCC(C(=O)N3CCN(Cc4ccc5c(c4)OCO5)CC3)CC2)cc1	9%	0%	0	18µM*	0%	-8%
COc1ccccc1Nc1nn2c(=O)c3ccc(C(=O)NCc4cccs4)cc3nc2s1	-10%	4%	-3	x	0%	7.3µM*
O=C(CCn1c(=O)c2ccccc2n(Cc2cccc([N+](=O)[O-])c2)c1=O)N1CCc2ccccc2C1	2%	-10%	-2	2%	2%	2%
CC(=O)c1ccc(N2CCN(C(=O)Nc3cccc(Cl)c3)CC2)cc1	x	40%	-2	x	x	x
N#Cc1ccccc1CN1CCNc2nc(CNCc3cnccn3)n(Cc3ccccc3)c2C1=O	x	107%	x	x	x	x
Cc1c(N2C(=O)/C(=C\c3ccc(N(C)C)cc3)N(C)C2=S)c(=O)n(-c2ccccc2)n1C	2%	u	6	-9%	0%	15µM*
O=C(O)c1csc(-n2nc(-c3ccccc3)cc2C(F)(F)F)n1	-3%	-16%	-87*	-17%	-1%	4%
COc1ccc(-c2cccc(C(=O)Nc3ccccc3C)c2)cc1	2%	-4%	-2	-16%	0%	3%
SMILES	IDH1 R132H inh	ALOX12 inh	LDHA inh	Nrf2 block	Nrf2 activator	A549 tox
Cc1ccc(-n2nc(C)c3c(C)cc(=O)n(CC(=O)NC(C)c4ccccc4)c32)cc1 (centres undefined)	-17%	-15%	-1	u	-1%	7%
CC(=O)c1c(C)[nH]c(C(=O)Nc2nc(-c3ccc(Cl)cc3)cs2)c1C	-1%	u	-5	u	1%	1%
CCCn1nc(C)cc1CN(C)c1ccc(NS(=O)(=O)c2cccc(Cl)c2C)cc1C(=O)O	x	u	17	x	x	x
c1ccc(-c2nc(NCc3ccco3)c3oc4ccccc4c3n2)cc1	1%	7.1µM*	-1	u	u	-17%
CC(=O)Nc1cccc(C(C)NCc2csc(C)n2)c1 (centres undefined)	x	2µM*	1	x	x	x
CC(C)[C@H](Nc1ncnc2sc3c(c12)CCCC3)C(=O)O	x	u	3	x	x	x
CC(=O)C1=C(C)N(Cc2ccc(Br)cc2)C(=S)NC1c1cccc(F)c1 (centres undefined)	x	45µM*	x	x	x	x
CCOC(=O)C1CCC(CNC(=O)N2CCCC2c2cccc(C)c2)CC1 (centres undefined)	x	9%	5	x	x	x
CCOc1ccc(C(NC(C)=O)c2cc(Cl)c3cccnc3c2O)cc1 (centres undefined)	x	x	9	x	x	x
Cc1cccc(C)c1NC(=O)c1nc(S(=O)(=O)Cc2ccccc2)ncc1Cl	-1%	-13%	-7	u	u	0%
CC(C)CCNc1nc(-c2ccc3[nH]c(=O)[nH]c3c2)cs1	x	45µM*	2	x	x	x
CC(C)(C)CC(=O)Nc1nnc(C(F)(F)F)s1	17%	-21%	-5	u	0%	-7%
N#Cc1ccc(CN2CCN(C(=O)c3ccc(S(=O)(=O)N4CCCCCC4)cc3)CC2)cc1	12%	-15%	-18	16µM*	0%	-9%
CN(Cc1ccc(F)cc1)Cc1ccccc1OCC(O)CN1CCCCC1 (centres undefined)	x	20%	x	x	x	x
O=C(NC(=S)Nc1ccc(N2CCOCC2)cc1)c1ccccc1	10%	u	-3	u	7%	-1%
COc1ccc(C(=O)/C(=C\c2ccco2)N2C=CC=CC2=C(C#N)C#N)cc1	6%	x	2	u	u	18µM*
COc1cccc(C(=O)Nc2oc3ccc(Cl)cc3c(=O)c2-c2ccc3c(c2)OCO3)c1	x	-2%	8	x	x	x
Cc1ccc(C(=O)Nc2sc3c(c2C(=O)O)CCCC3)o1	18%	1%	-13	u	0%	u
Cc1ccc(Cl)cc1N1CCN(C(=O)COc2ccc(S(=O)(=O)NC(C)C)cc2)CC1	-3%	-1%	0	21µM*	0%	-10%
N#CC(C#N)=C(Nc1ccc(F)cc1)SCc1cccc(Br)c1	4%	-20%	-3	4.1µM*	u	u
COc1ccc(C(=O)Nc2ccc(NC(=O)c3cccs3)c(OC)c2)cc1Cl	4%	0%	-5	9.2µM*	0%	-17%
COc1ccc(-c2cc(-c3cccc(O)c3)cn3cncc23)cc1	x	16µM*	x	x	x	x
CCOc1ccc2nc(S(N)(=O)=O)sc2c1	1%	-2%	-80*	7%	u	-8%
